Out of some 38,000 compounds screened, about 1,200 (3.2%) showed an effect of 50% or more. The median lay at about -58%. The entries come from a sample that favours strong results as a whole.
tested on: Plasmodium falciparum; test: Calibr Malaria Delayed Death Assay SOP; assay type: functional, organism-based; design: scale not given: in the data most compounds retested in dose-response had high values; conditions: concentration 4.99e-06 (unit not given; other assays of the set use mol/L)

In order of falling “Percent Effect” value:
1. CCN(CC)CCNC(=O)c1ccc(-n2ccc3ccccc32)s1  90.12%
2. Oc1ccc(Cl)cc1CNCc1cccc(C(F)(F)F)c1  88.68%
3. Cc1cccc(CN2C[C@H]3CCC[C@@]3(COCc3csc(C)n3)C2)n1.O=C(O)C(F)(F)F.O=C(O)C(F)(F)F  81.41%
4. Cc1cnccc1CN1CC[C@H](Oc2cccc(F)c2)[C@@](C)(O)C1  79.24%
5. N#Cc1cccc(CN2CCn3cc(Cn4cccn4)nc3C2)c1.O=C(O)C(F)(F)F.O=C(O)C(F)(F)F  78.59%
6. Cc1ccc2c(n1)N(CCn1cccn1)CCN(CC1CC1)C2.O=C(O)C(F)(F)F.O=C(O)C(F)(F)F  77.61%
7. CN(C)CCN1CCN(Cc2cccs2)Cc2cccnc21.O=C(O)C(F)(F)F.O=C(O)C(F)(F)F.O=C(O)C(F)(F)F  77.04%
8. Oc1ccc(Cl)cc1CNCc1ccccc1Cl  75.8%
9. Cc1ccccc1CNCc1cc(Cl)ccc1O  74.83%
10. CN(C)CCN1CCN(Cc2cccc(C#N)c2)Cc2cccnc21.O=C(O)C(F)(F)F.O=C(O)C(F)(F)F.O=C(O)C(F)(F)F  65.04%
11. Cn1cc(CN2C[C@H]3CCC[C@@]3(COc3ccccn3)C2)cn1.O=C(O)C(F)(F)F.O=C(O)C(F)(F)F  64.46%
12. Oc1ccc(Cl)cc1CNCc1ccccc1C(F)(F)F  63.6%
13. C[C@]1(O)CN(CCO)CC[C@@H]1Oc1cccc(F)c1  63.55%
14. CN(C)CCOCC1CN(Cc2cccs2)Cc2ccnn2C1.O=C(O)C(F)(F)F.O=C(O)C(F)(F)F.O=C(O)C(F)(F)F (configuration not stated)  62.34%
15. Cc1ccc2c(n1)N(CCN(C)C)CCN(Cc1c(C)noc1C)C2.O=C(O)C(F)(F)F.O=C(O)C(F)(F)F.O=C(O)C(F)(F)F  61.92%
16. CCn1nnc2c1C(COCCN(C)C)CN(Cc1ccc(C)s1)C2.O=C(O)C(F)(F)F.O=C(O)C(F)(F)F (configuration not stated)  60.03%
17. Cn1cc(CN2C[C@H]3CCC[C@@]3(COCC3CC3)C2)cn1.O=C(O)C(F)(F)F  51.84%
18. CC(C)CN1CCCC1c1ccc(C(=O)Nc2cn(C)nn2)s1 (configuration not stated)  51.14%
19. O=C(O)C(F)(F)F.O=C(c1cocn1)N1C[C@H]2CCC[C@@]2(COc2ccccn2)C1  50.75%
20. Fc1ccc(CN2CCn3cc(Cn4cccn4)nc3C2)cc1.O=C(O)C(F)(F)F  43.38%
21. CC(C)CN1CCCC1c1ccc(C(=O)Nc2cc[nH]n2)s1 (configuration not stated)  42.59%
22. OCc1cccc(CNCc2cccc3c2OCCO3)c1  41.91%
23. CCN(CC)Cc1ccccc1NC(=O)N(C)Cc1ccc(OC)cc1  39.65%
24. Cc1cnccc1CN1CC[C@@](C)(O)[C@H](Oc2cccc(F)c2)C1  38.73%
25. O=C(NCCCN1CCOCC1)c1ccc(-n2ccc3ccccc32)s1  33.29%
26. C[C@]1(O)CN(CC(=O)N2CCCC2)CC[C@@H]1Oc1cccc(F)c1  21.38%
27. Cc1noc(C)c1CN1CCN(CCN(C)C)c2ncccc2C1.O=C(O)C(F)(F)F.O=C(O)C(F)(F)F.O=C(O)C(F)(F)F  19.65%
28. O=C(O)C(F)(F)F.O=C(c1ncccn1)N1C[C@H]2CCC[C@@]2(COc2ccccn2)C1  12.48%
29. CN(C)CCN1CCN(Cc2ccco2)Cc2cccnc21.O=C(O)C(F)(F)F.O=C(O)C(F)(F)F.O=C(O)C(F)(F)F  11.84%
30. Cc1cc(CN2C[C@H]3CCC[C@@]3(COCc3csc(C)n3)C2)no1.O=C(O)C(F)(F)F  11.53%
31. O=C(O)C(F)(F)F.O=C(O)C(F)(F)F.c1ccc(CCN2CCn3cc(Cn4cccn4)nc3C2)cc1  7.27%
32. Cc1ccc(C(=O)N2C[C@H]3CCC[C@@]3(COc3ccccn3)C2)nc1.O=C(O)C(F)(F)F.O=C(O)C(F)(F)F  6.864%
33. O=C(NCCN1CCOCC1)c1ccc(-n2ccc3ccccc32)s1  6.644%
34. CN(C)CCN1CCN(Cc2nccs2)Cc2cccnc21.O=C(O)C(F)(F)F.O=C(O)C(F)(F)F.O=C(O)C(F)(F)F  5.575%
35. Fc1cnc(N2C[C@H]3CCC[C@@]3(COc3ccccn3)C2)nc1.O=C(O)C(F)(F)F.O=C(O)C(F)(F)F  3.485%
36. CS(=O)(=O)N1C[C@H]2CCC[C@@]2(COc2ccccn2)C1.O=C(O)C(F)(F)F  2.668%
37. CC(C)CN(C(=O)Nc1cccnc1)C1CC1  -3.552%
38. COc1ccccc1CNC(=O)N1CCN(Cc2cc(C)on2)CC1  -4.63%
39. NS(=O)(=O)c1ccc(NCc2ccccc2F)cc1C(F)(F)F  -7.015%
40. CC(NC(=O)Cc1ccccc1F)(C(N)=O)c1cccc(Cl)c1 (configuration not stated)  -10.09%
41. CCN1Cc2ccccc2N(C(=O)C2CCC2)CCC1=O  -10.23%
42. OC(COc1ccccc1)CN1CCN(c2nccs2)CC1 (configuration not stated)  -10.76%
43. Cc1nc(N(C)C)nc(NCCc2ccccn2)c1C  -11.2%
44. COCC(=O)N1Cc2ccnn2CC(COCCN(C)C)C1.O=C(O)C(F)(F)F.O=C(O)C(F)(F)F (configuration not stated)  -13.35%
45. Cn1cc(CN2C[C@@H]3COC[C@]3(COCC3CC3)C2)cn1.O=C(O)C(F)(F)F  -16.85%
46. Cc1nc(COC[C@@]23CCC[C@@H]2CN(Cc2nccs2)C3)cs1.O=C(O)C(F)(F)F  -17.19%
47. CN(C)CCOCC1CN(C(=O)c2ccsc2)Cc2ccnn2C1.O=C(O)C(F)(F)F.O=C(O)C(F)(F)F (configuration not stated)  -18.09%
48. Clc1snnc1CN1CCCC1Cn1cncn1 (configuration not stated)  -22.89%
49. CCc1ncc2c(n1)CN(Cc1nc(-c3cccs3)no1)CC2  -24.12%
50. Cc1cc(NC(=O)Cc2ccccc2O)c[nH]c1=O  -29.46%
51. Cc1nccc(CN2CC[C@H](Oc3cccc(F)c3)[C@@](C)(O)C2)n1  -32.63%
52. CN(Cc1ccc(C#N)cc1)CC1CCS(=O)(=O)C1 (configuration not stated)  -39.39%
53. CC(=O)N1CCN(C(=O)Cn2ccc3c(Cl)cccc32)CC1  -40.91%
54. C[C@]1(O)CN(Cc2ncccc2F)CC[C@@H]1Oc1cccc(F)c1  -43.28%
55. CC[C@H](C)[C@H](N)C(=O)Nc1nc(-c2cnc(N3CCOCC3)nc2)cs1  -43.38%
56. C[C@]1(O)CN(CCC(N)=O)CC[C@@H]1Oc1cccc(F)c1  -45.94%
57. CC(=O)Nc1ccc(CNc2cccc(CS(C)(=O)=O)c2)cc1  -47.89%
58. O=C(NCc1cccs1)[C@@H]1CC[C@@H]2[C@@H](CCN2C2CCOCC2)O1.O=C(O)C(F)(F)F  -51.06%
59. CCc1n[nH]c(C2CN(C(=O)c3ccc(NC4CC4)nc3)CCO2)n1 (configuration not stated)  -51.88%
60. O=S1(=O)CCC(S(=O)(=O)c2cccc(S(=O)(=O)N3CCCCCC3)c2)C1 (configuration not stated)  -52.35%
61. Cc1nc(C)n(CC2CCCN2CC(=O)Nc2cccnc2)n1 (configuration not stated)  -55.47%
62. CN(C)C(=O)c1cnc2n1CCN(Cc1cccc(C#N)c1)C2.O=C(O)C(F)(F)F  -58.91%
63. NC(=O)C1Cn2ccnc2C2(CCN(C(=O)c3ccncc3)CC2)O1 (configuration not stated)  -59.21%
64. CC1N(c2cnn(C)c2)C(=O)COC12CCN(Cc1ccoc1)CC2 (configuration not stated)  -59.84%
65. CCc1ccc(CN2CCC3(CC2)CN(c2cnn(C)c2)C(=O)CO3)o1.O=C(O)C(F)(F)F.O=C(O)C(F)(F)F  -59.96%
66. COCCN1CCN(Cc2c(C)noc2C)Cc2ccc(C)nc21.O=C(O)C(F)(F)F.O=C(O)C(F)(F)F  -62.13%
67. CCS(=O)(=O)N1CCN(CCn2cccn2)c2nc(C)ccc2C1.O=C(O)C(F)(F)F  -65.79%
68. NS(=O)(=O)c1ccc(CNCC(=O)NCc2ccc(Cl)cc2Cl)cc1  -66.27%
69. COCc1nnc(NC(=O)CN2C(=O)c3ccccc3NC2C(C)C)s1 (configuration not stated)  -66.52%
70. O=C1CCCN1c1cccc(CNCc2cc(F)ccc2F)c1  -68.04%
71. CN1CCCC1c1ccc(C(=O)Nc2c3c(nn2C)CCC3)s1 (configuration not stated)  -68.39%
72. CC(=O)N1CCC(NC(=O)c2cc(Cl)ccc2O)CC1  -71.2%
73. CCc1nc(CN2CCCC(N(C)CCn3cccn3)C2)no1 (configuration not stated)  -71.81%
74. O=S(=O)(C1CC1)N1CCc2ncnc(N3CCOCC3)c2CC1  -72.08%
75. O=C(O)C(F)(F)F.O=C(O)C(F)(F)F.c1ccc(CN2C[C@H]3CCC[C@@]3(COCC3CC3)C2)nc1  -73.03%
76. O=C(COc1ccc(Cl)cc1)N1CCOCC1c1ncon1 (configuration not stated)  -73.82%
77. CCn1nnc2c1C(COCCN(C)C)CN(Cc1ccco1)C2.O=C(O)C(F)(F)F.O=C(O)C(F)(F)F (configuration not stated)  -73.97%
78. OCCNc1nc(NCc2cccnc2)nc2nccnc12  -78.22%
79. CN1CCN(Cc2cccc(C#N)c2)Cc2cccnc21.O=C(O)C(F)(F)F.O=C(O)C(F)(F)F  -79.43%
80. CC(C)NC(=O)C1CN(C(=O)CCc2ccccc2)CC12CCOCC2 (configuration not stated)  -79.45%
81. Cc1cc2nc(C(C)C)cc(N3CCN(S(N)(=O)=O)CC3)n2n1  -79.73%
82. O=C(c1cc(C2CC2)[nH]n1)N1CCN(Cc2ccccc2)CC1  -79.8%
83. COc1ccc(CCC(=O)N2CCCC(n3cncn3)C2)cc1 (configuration not stated)  -80.83%
84. O=C(Cc1ccccc1)N1CCC2(CC1)COCCN2CC1CC1.O=C(O)C(F)(F)F  -81.37%
85. Cc1ccc(CN2Cc3nnn(C)c3C(COCC(=O)N(C)C)C2)s1.O=C(O)C(F)(F)F (configuration not stated)  -90.04%
86. CCOc1ccc(C(=O)N2CCCCC2Cn2nc(C)cc2C)cn1 (configuration not stated)  -93.63%
87. C[C@]1(O)CN(Cc2cccc(C(=O)O)c2)CC[C@@H]1Oc1cccc(F)c1  -94.06%
88. COc1ccc(C2CCCN2C(=O)NCCCn2cccn2)cc1 (configuration not stated)  -95.69%
89. CSCC(=O)NCc1cc(Br)ccc1OC(F)F  -97.53%
90. CCS(=O)(=O)N1CCc2cc(C(=O)N(C)C)c(NCC3CC3)nc2CC1  -99.83%
91. O=C(CN1CCc2onc(-c3ccccc3F)c2C1)NC1CC1  -100.2%
92. Cc1nc(N(C)C)nc(C)c1NS(=O)(=O)c1ccccc1Cl  -104.4%
93. O=C(NCCc1cccc(F)c1)c1nc2c(s1)CCCN2C(=O)C1CC1  -105%
94. Cc1ccc2c(n1)N(CCn1cccn1)CCN(S(C)(=O)=O)C2.O=C(O)C(F)(F)F  -106%
95. O=C(C1CCOC1)N1C[C@H]2CN(Cc3ccncc3)C(=O)[C@H]2C1.O=C(O)C(F)(F)F (some centres not stated)  -110.3%
96. CC(=O)N(C)Cc1ccccc1NC(=O)c1ccccc1C  -129.3%
97. COC[C@@H]1CCC[C@]12CN(S(=O)(=O)c1cn(C)cn1)CCO2  -139.4%
98. Cc1ccc(C(F)(F)F)cc1NC(=O)C1CCCN1 (configuration not stated)  -141.5%
99. c1cnn(CCNCc2cnc(N3CCOCC3)nc2)c1  -160.5%
100. COCCC1(C(=O)O)CCCN(C(=O)c2cc(F)ccc2OC)C1 (configuration not stated)  -162.1%
101. CS(=O)(=O)Cc1ccccc1NCc1cc(Cl)ccc1Cl  -167.2%
102. CNC(=O)Cc1cc2nccc(-c3c(OC)cccc3OC)n2n1  -192.8%

— ChEMBL document CHEMBL3988442, “University of Dundee, Small-Polar-MMV Screening Library” (2021)
